# Screens: PubChem BioAssay, National Center for Advancing Translational Sciences (NCATS)
# Most compounds without a hit are left out; they make up all but 3.2% or so of the library.
# PNC inhibitor = blocks assembly of the perinucleolar compartment; 140,000 compounds, 3.1% hits; PC3M PTB-GFP, PNC prevalence imaging, 16 h; stronger effect = lower value; activity change (PNC), negative = inhibition, % at 10 µM;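 active means readout at or below -70, meaning at least 70% loss of cells showing the perinucleolar compartment, a nuclear body marking cancer cells; inconclusive means readout between -30 and a set limit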;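 further: plate controls were DMSO wells for no effect and camptothecin positive control wells for full effect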
#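 Compounds are pinned in duplicate onto adhered PC3M cells stably expressing GFP-tagged PTB and incubated 16 h at 37 C. Cells are then fixed, nuclei stained with Hoechst, and PNC-positive cells counted.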
# 12-hLO inh = 12-hLO (ALOX12) enzyme inhibition; purified 12-hLO, xylenol orange hydroperoxide absorbance; P18054; Potency, µM (series often up to 57.1 µM), for the others: at the top dose activity change, negative = inhibition, actives largely listed as inhibitors; 150,000 compounds, 0.12% hits; AID 1452; further: potency means the concentration at half of the fitted maximal effect; nearly all actives have a fitted effect of over 55% in size
#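 Purified human 12hLO (150 nM final) was preincubated with compounds for 15 min at room temperature in 25 mM Hepes pH 7.0, 0.01% Triton X-100, then reacted with 40 uM arachidonic acid for 30 min. Hydroperoxide was detected with ferrous iron/xylenol orange.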
# 15-hLO-2 inh = blocks human 15-lipoxygenase 2 activity; O15296; purified 15hLO-2, xylenol orange hydroperoxide absorbance; Potency, µM (doses to about 57.1 µM), for inactives: at the highest dose activity change, negative = inhibition, hits mostly inhibitors; 110,000 compounds, 0.56% hits; AID 881; further: potency means the concentration at half of the fitted maximal effect; nearly all actives have a fitted effect of over 60% in size
# Target sequence (O15296 whole entry, looked up): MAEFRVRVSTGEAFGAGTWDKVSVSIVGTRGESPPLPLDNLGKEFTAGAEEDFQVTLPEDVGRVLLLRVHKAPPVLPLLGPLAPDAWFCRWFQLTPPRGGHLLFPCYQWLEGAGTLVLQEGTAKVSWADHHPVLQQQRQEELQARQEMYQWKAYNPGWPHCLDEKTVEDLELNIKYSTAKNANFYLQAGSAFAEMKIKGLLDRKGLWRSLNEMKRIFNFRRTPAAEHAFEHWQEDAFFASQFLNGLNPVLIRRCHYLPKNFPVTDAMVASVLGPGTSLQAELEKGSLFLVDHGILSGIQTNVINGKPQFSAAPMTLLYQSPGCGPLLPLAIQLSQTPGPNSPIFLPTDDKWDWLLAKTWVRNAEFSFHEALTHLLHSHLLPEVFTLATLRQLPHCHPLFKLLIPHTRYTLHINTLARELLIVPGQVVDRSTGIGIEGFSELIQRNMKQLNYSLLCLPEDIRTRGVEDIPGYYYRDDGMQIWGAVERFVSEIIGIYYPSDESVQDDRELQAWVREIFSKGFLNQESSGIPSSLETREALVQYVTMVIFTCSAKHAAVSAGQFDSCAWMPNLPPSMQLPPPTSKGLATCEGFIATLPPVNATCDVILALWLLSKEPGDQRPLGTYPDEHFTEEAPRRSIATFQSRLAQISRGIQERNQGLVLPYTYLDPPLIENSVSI
#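 Purified human 15hLO-2 (50 nM final) preincubated with compounds 15 min at room temperature in 25 mM Hepes pH 7.5, 0.01% Triton X-100, then 45 uM arachidonic acid added for 90 min; hydroperoxide detected via ferrous/xylenol orange, 573/405 nm absorbance ratio.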
# The depositor's hits bear a star; ? = inconclusive; · = no result shown; ! = a repeat was not active; [ ] = another dose, or the depositor's remark. Unless noted, the call rests on the fitted dose curve; in most records, active means well fitted curve in the direction sought with a large enough effect; inconclusive means small, poorly fitted or top-dose-only effect, or another doubt; inactive means no such curve, though single readings can be large; an effect the other way counts as inactive or inconclusive. Unless noted, on the % scale 0 is the no-effect control and ±100 the full control effect.
SMILES,PNC inhibitor,12-hLO inh,15-hLO-2 inh
O=c1cc(-c2cccc(F)c2)[nH]c2ccc(Cl)cc12,·,0.8%[0.00818 µM],13.4%[0.0915 µM]
COCCn1c(SC(C)C(=O)Nc2ncc(Cl)cc2Cl)nc2ccccc21 (stereo unspecified),-103.2*,-1.1%,3.0%
Nc1nc(CN2CCC(Cc3ccccc3)CC2)nc(Nc2ccccc2)n1,-105.2*,7.4%,47.5%
COc1ccc(-c2nc3cnc(N4CCOCC4)nc3n(C3CC3)c2=O)cc1,·,·,-11.2%
CC(C)(C)Nc1nc(OCC(F)(F)F)nc(OCC(F)(F)F)n1,-107.1*,-1.9%,6.5%
CC(C)(C)NC(=O)C(c1c[nH]c2ccccc12)N(C(=O)Cn1nnc(-c2ccc(F)cc2)n1)c1cccc(O)c1 (stereo unspecified),-21.8,-2.4%,·
Cc1ccc(OCCOCCN(C)C)c(Cl)c1,-95.9*,-1.4%,·
Cc1cc(N(C(=O)c2ccco2)C(C(=O)NC2CCCCC2)c2ccccc2)ccc1-n1cnnn1 (stereo unspecified),-6.1,-6.6%,-1.8%
Cc1onc(-c2ccccc2)c1C(=O)Nc1nc2c(s1)CCCC2,36.4,-12.7%,38.6%
Clc1ccc(OCc2nc(-c3ccc(Br)o3)no2)cc1,3.8,-6.8%,-4.6%
O=[N+]([O-])c1ccccc1-c1ccc(/C=N/n2cnnc2)o1,46.8,-0.8%,0.2%
Cc1noc(C)c1C(=O)N1CCC2(CCCN(C(=O)Nc3cccc(C#N)c3)C2)CC1,·,3.6%,-0.9%
CCOC(=O)N1CCC(NC(=O)CCN2C(=O)C3C4C=CC(C4)C3C2=O)CC1 (stereo unspecified),-101.5*,-3.4%,2.3%
COc1ccc(Oc2ncc3nc(-c4cccs4)c(=O)n(Cc4cccs4)c3n2)cc1,·,-3.1%,-17.0%
COc1ccccc1CNC(=O)c1ccc(OC(F)F)c(OC)c1,?,0.2%,·
Cc1ccc(/C=N/NC(=O)CNC(=O)COc2ccccc2)cc1,-29.0,-5.6%,·
N#CC1=C2SCC(O)(c3ccccc3)N2C(=O)CC1c1ccccc1F (stereo unspecified),0.4,-5.6%,-11.9%
O=C(Cn1c(CC(=O)N2CCCC2)nc2ccccc21)NCc1ccccc1,12.9,-5.1%,-7.3%
Cc1csc(N(C(=O)Cc2ccccc2F)c2ccccc2)n1,?,0.6%,·
COc1ccc(Nc2oc(COc3ccc(C)cc3)nc2C#N)cc1,-100.0*,-23.3%,·
CCC(C)Nc1nc(OCC(F)(F)F)nc(OCC(F)(F)F)n1 (stereo unspecified),50.0,-7.0%,5.0%
CCN(CC)c1ccc(NC(=O)/C=C\c2ccccc2Cl)cc1,-81.0*,1.9%,-5.0%
CC(C)OC(=O)/C(=C/c1cccnc1)NC(=O)c1ccccc1,-91.8*,-1.0%,·
CCn1c(SCC(=O)NCC(=O)Nc2ccc(F)cc2)nnc1-c1cccs1,-86.2*,0.7%,0.3%
COc1cccc(C2CC(c3c(F)cccc3Cl)n3nc(N)nc3N2)c1 (stereo unspecified),-109.8*,1.5%,·
SMILES,PNC inhibitor,12-hLO inh,15-hLO-2 inh
COC(=O)[C@@]1(Cc2ccccc2)[C@H]2c3cc(C(=O)N4CCCC4)n(CCc4ccccn4)c3C[C@H]2CN1C(=O)c1ccccc1,·,-0.6%,-1.3%
COc1cccc(C2=CC(c3cccc(OC)c3OC(F)F)n3nnnc3N2)c1 (stereo unspecified),18.5,5.6%,-0.5%
COC(C(=O)Nc1ccccc1F)c1ccccc1 (stereo unspecified),0.4,3.7%,1.1%
CC(C)C(N)C(=O)NC(Cc1c[nH]c2ccccc12)C(=O)O (stereo unspecified),·,-3.5%,-9.6%
O=S(=O)(NNc1ccc(Cl)nn1)c1ccc(F)cc1,-87.9*,-3.6%,·
COc1cc(C2c3c(-c4cc(C)cc(C)c4O)n[nH]c3C(=O)N2CCCO)cc(OC)c1OC (stereo unspecified),-100.0*,-1.5%,2.1%
CCOc1ccccc1C(=O)N(CN1CCCC1=O)c1cccc(Cl)c1,23.6,-2.1%,-8.4%
COc1ccc(-c2c3c(=O)n(C)c(=O)n(C)c3cn2-c2ccccc2)cc1,-90.9*,-2.3%,-22.1%
CCOC(=O)c1c(C)c(-c2ccccc2)n(CC(=O)NCCC(C)C)c1C,?,0.4%,-5.0%
O=C(CNC(=O)c1cccc(F)c1)N/N=C/c1cc(Br)ccc1OC(=O)/C=C/c1ccco1,-80.9*,5.5%,·
Cc1cc(C)n2c(SCc3ccccc3Cl)nnc2n1,23.8,-0.3%,3.9%
CCCN1CN(Cc2ccccc2)CNC1=S,?,-10.5%,·
Cc1ccc(C(=O)c2no[n+]([O-])c2C(=O)c2ccc(C)cc2)cc1,12.4,0.4%,·
CCOC(=O)c1oc2cccc(O)c2c1C,33.5,-3.1%,-3.8%
CCCc1nc2oc3c(NCC4CCCO4)ncnc3c2c2c1COC(C)(C)C2 (stereo unspecified),?,-0.4%,6.4%
COCCCNC(=S)NC(=O)c1ccc(C)cc1,-21.0,?,·
NC(CCC(=O)N[C@@H](CS)C(=O)NCC(=O)O)C(=O)O (stereo partly specified),·,-4.2%,15.3%
Cc1ccc(-c2cc(C(=O)NCc3cccs3)no2)cc1,20.2,3.8%,-3.7%
Cc1noc(C)c1CSc1nnc(-c2ccccc2F)n1CCc1ccccc1,?,-3.5%,-8.3%
Cc1cc(C)n2c(-c3ccccc3Cl)nnc2n1,-109.0*,1.2%,·
CCOCCCNC(=O)c1ccccc1SC,?,-4.1%,-6.0%
Cc1cc(C)c(S(=O)(=O)Nc2ccc(C(=O)O)c(O)c2)cc1C,·,-9.7%,·
CCOC(=O)Cc1nnc(NC(=O)C(CC)Sc2nncn2C)s1 (stereo unspecified),-85.3*,0.4%,-1.5%
COC(=O)c1cc(OC)c(OC)cc1NC(=O)C(C)c1ccc([N+](=O)[O-])cc1 (stereo unspecified),-13.2,2.1%,·
Cc1noc(C)c1-c1ccc2ncnc(NCc3cccs3)c2c1,·,·,8.8%
SMILES,PNC inhibitor,12-hLO inh,15-hLO-2 inh
COc1cc2cc3c4cc(OC)c(OC)cc4cc[n+]3c(C)c2cc1OC,·,1.8%,-6.7%
O=C(O)C(=O)/C=C(\O)c1ccc(Br)cc1,·,-6.8%[11.4 µM],27.9%[11.4 µM]
CCc1nc2ccccc2c(=O)n1NC(=O)c1c(O)c2cccc3c2n(c1=O)CCC3,-83.4*,-2.7%,25.6%
Cc1cc(C)nc(SCC(=O)N/N=C/c2cccn2-c2ccc(O)cc2)n1,?,-5.6%,0.9%
Cc1ccc(C(=O)NCCSc2snnc2C)cc1,34.4,-4.3%,8.7%[11.4 µM]
CCCOc1ccc(C(=O)NNC(=S)NC(=O)c2cc(-c3ccccc3)nc3ccccc23)cc1,10.9,5.2%,-17.0%
C/C(=N\NC(=O)c1ccc(Cl)c(S(=O)(=O)Nc2ccccc2Cl)c1)c1ccncc1,-83.3*,-0.2%,·
CCC1CCCCN1CC(=O)c1c(C)[nH]c2ccccc12 (stereo unspecified),22.6,-2.1%,-0.3%
Cc1cc(C(F)(F)F)n2nc(C)c(-c3ccc(Cl)cc3)c2n1,22.6,0.4%,·
CCCS(=O)(=O)n1nc(-c2ccccc2)cc1N,?,2.0%,7.6%
c1cncc(-c2cccnc2)c1,42.3,0.4%,·
O=C(NNC1=NCCC1)c1cccc(S(=O)(=O)N2CCOCC2)c1,11.9,0.6%,·
CN1CCN(c2ncc3ncc(=O)n(-c4ccccc4)c3n2)CC1,·,·,2.7%
CCOC(=O)N1CCN(S(=O)(=O)c2cccs2)CC1,46.7,2.1%,-0.9%
